An excerpt weighted towards active compounds, which were near 19% of everything screened.
DT40 TDP1 CPT: DT40-hTDP1 cell growth loss with CPT | AID 686979 | 420,000 compounds, 12% hits | Potency, µM (highest dose often 46.2 µM), most hits filed as inhibitors | chicken DT40 Tdp1-/-;hTDP1 cells + 20 nM CPT, ATP luminescence, 48 h; note: nearly all actives have a fitted effect of over 55% in size
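Chicken DT40 Tdp1-/- cells stably complemented with human TDP1 were seeded at 400 cells/well in medium containing 20 nM camptothecin, exposed to pin-transferred compounds, and grown at 37 °C for at least 48 hr. Viability was read as ATP luminescence.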
VP16 counter: counter-screen for ROR gamma inhibitors: Gal4-VP16 reporter | Potency, µM (doses to about 53.6 µM), most hits filed as inhibitors | Drosophila S2 Gal4-VP16 UAS-luciferase, luminescence, 20 h | 310,000 compounds, 3.5% hits;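 note: Gal4-VP16 expression switched on by copper sulfate through the metallothionein promoter; nearly all actives have a fitted effect of over 50% in size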
RORg inh: blocks mouse ROR gamma transcriptional activity; P51450; Drosophila S2 Gal4-RORgamma UAS-luciferase reporter, 20 h; Potency, µM (doses to about 53.6 µM), most hits filed as inhibitors; 310,000 compounds, 5.4% hits; note: nearly all actives have a fitted effect of over 60% in size
Target sequence (P51450 whole entry, looked up, the tested form may be a part): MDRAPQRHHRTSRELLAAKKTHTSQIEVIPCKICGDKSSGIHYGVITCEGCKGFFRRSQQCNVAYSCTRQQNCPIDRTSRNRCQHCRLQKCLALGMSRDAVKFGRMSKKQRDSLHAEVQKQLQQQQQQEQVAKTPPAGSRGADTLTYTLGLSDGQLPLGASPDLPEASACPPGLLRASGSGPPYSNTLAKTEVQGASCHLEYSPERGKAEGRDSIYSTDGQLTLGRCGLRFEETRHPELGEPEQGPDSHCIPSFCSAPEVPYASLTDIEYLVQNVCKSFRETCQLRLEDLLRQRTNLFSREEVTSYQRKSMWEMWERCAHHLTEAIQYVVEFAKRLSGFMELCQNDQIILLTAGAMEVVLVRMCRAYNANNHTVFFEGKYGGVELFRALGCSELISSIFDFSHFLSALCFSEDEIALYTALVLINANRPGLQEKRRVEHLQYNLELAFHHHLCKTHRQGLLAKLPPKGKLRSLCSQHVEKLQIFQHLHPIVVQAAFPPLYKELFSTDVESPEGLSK
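Stable Schneider cell line, Gal4 DNA-binding domain fused to ROR gamma, UAS-luciferase. Cmpd 1 hr RT → CuSO4 700 uM final → 20 hr RT → luciferase reagent 10 min → luminescence.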
DT40 TDP1 no CPT: qHTS for Inhibitors of human tyrosyl-DNA phosphodiesterase 1 (TDP1): qHTS in cells in absence of CPT; 420,000 compounds, 15% hits; DT40 Tdp1-/- hTDP1 cells, no CPT, ATP luminescence, 48 h; Potency, µM (highest dose often 46.2 µM), usual class: inhibitors; note: nearly all actives have a fitted effect of over 55% in size
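No-CPT arm: Tdp1-/-;hTDP1 DT40 cells (400/well) plus compounds, incubated ≥48 hr at 37 °C. Readout CellTiter-Glo luminescence.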
TDP1 block: TDP1 (human) enzyme inhibition. Q9NUW8. recombinant TDP1, AlphaScreen DNA substrate cleavage. Potency, µM (series often up to 130 µM), actives largely listed as inhibitors. 350,000 compounds, 0.28% hits. AID 485290; note: nearly all actives have a fitted effect of over 40% in size
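Here, a 5' biotin and 3' phosphotyrosine-FITC DNA oligonucleotide reports Tdp1 activity: intact substrate bridges AlphaScreen beads, while cleavage leaves a 3' phosphate and drops signal. All incubations at room temperature.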
Numbers stand for hits; – = inactive; ? = inconclusive; · = no result shown; [ ] = dose if it differs, or a comment. Calls come from the whole dose curve; as a rule, active = well fitted curve in the direction sought with a large enough effect; inconclusive = small, poorly fitted or top-dose-only effect, or another doubt; inactive = no such curve, though single readings can be large; an effect the other way counts as inactive or inconclusive.

SMILES	DT40 TDP1 CPT	VP16 counter	RORg inh	DT40 TDP1 no CPT	TDP1 block
CCC(C)NCCOc1ccc(C)cc1[N+](=O)[O-] (stereo not given)	–	–	–	–	·
CN(C)S(=O)(=O)N(CC(=O)Nc1ccccc1C(F)(F)F)c1ccccc1	·	–	–	·	·
O=C(N/N=C/c1ccc(Br)o1)c1cc([N+](=O)[O-])cc([N+](=O)[O-])c1	?	4.5µM	1.6µM	?	–
CCCc1cc(=O)n2nc(N3CCC(C(=O)N4CCN(c5ccc(OC)cc5)CC4)CC3)sc2n1	2.6µM	–	?	5.8µM	–
COC(=O)c1c(C)cccc1C1CN=NC12Cc1ccccc1C2=O (stereo not given)	14.6µM	·	·	?	·
Cn1c(SCc2cccc([N+](=O)[O-])c2)nc2ccccc2c1=O	16µM	·	·	12µM	–
Cc1cccc(-n2c(-c3csc(C)c3C)n[nH]c2=S)c1	–	11µM	2.5µM	–	–
CCOc1ccc(C(=O)Cc2ccccc2)cc1	–	·	·	–	·
CCOc1ccc(NC(=O)Cn2c(=O)oc3cc(S(=O)(=O)NC4CCCC4)ccc32)cc1	15µM	·	·	12µM	–
COc1ccccc1C(=O)Nc1ccc2nc(SCCOc3ccccc3C)sc2c1	16.4µM	·	·	18.4µM	–
CCOC(=O)C1CCN(C(=O)c2cc(S(=O)(=O)N3CCCCC3)ccc2C)CC1	?	·	·	?	–
Cc1ccc(S(=O)(=O)/N=C2\C=C(Nc3ccc(O)cc3)C(=O)c3ccccc32)cc1	2.1µM	·	·	2.9µM	–
CCn1c(SCCC#N)nnc1-c1ccncc1	–	–	–	–	–
Cc1nn(C(C)C(=O)N2CCCCC2)c(=O)c2c1sc1ccccc12 (stereo not given)	?	–	–	21µM	–
COc1ccc(CCNc2cc(C)nc3c(-c4ccc(Cl)cc4)cnn23)cc1OC	21µM	–	–	16µM	–
C=CCn1c(O)c(N=NC(=S)Nc2cccc(OC)c2)c2ccccc21	3.26µM	2.51µM	0.794µM	2.91µM	–
O=C(NCc1nc2ccccc2[nH]1)c1cccc(S(=O)(=O)N2CCOCC2)c1	–	–	–	–	–
O=C(NCc1ccccc1)c1ccc(CS(=O)(=O)Cc2ccccc2F)o1	–	–	–	?	–
NC1=NC(c2ccc(F)cc2)n2c(nc3ccccc32)N1 (stereo not given)	–	–	–	–	–
NS(=O)(=O)c1ccc(NC(=O)NC2CCCCC2)cc1	–	–	–	–	–
Cc1cc(Nc2cccc(Cl)c2)nc2ccc(NC(=O)c3cccnc3)cc12	13µM	·	·	8.2µM	–
COc1cccc(CN2C(=O)CN(C3CCCCC3)C(=O)C2c2ccc(F)cc2)c1 (stereo not given)	?	–	–	?	–
CCN(Cc1nc(-c2cccc(C)c2)no1)S(=O)(=O)c1ccc(C)cc1	?	·	·	?	–
Cc1cccc(N2CCN(S(=O)(=O)c3ccc(-c4cnc(C5CC5)o4)cc3)CC2)c1C	18µM	·	·	13µM	–
COc1ccc2c3c(cccc13)C(=O)N(O)C2=O	2.3µM	?	–	2.1µM	–
SMILES	DT40 TDP1 CPT	VP16 counter	RORg inh	DT40 TDP1 no CPT	TDP1 block
O=C(Nc1nc2c(F)cccc2s1)c1ccco1	–	–	?	–	·
COC(=O)c1cc(S(=O)(=O)N2CCCCCC2)cn1C	–	–	–	–	–
CCC(NC(=O)c1ccc2nc(Cc3ccc(OC)cc3)oc2c1)c1ccncc1 (stereo not given)	7.31µM	?	–	3.66µM	–
Cc1nn(C)c2c1c(C(F)(F)F)cc(=O)n2CC(=O)N1CCN(c2ccccc2F)CC1	?	·	·	?	–
COc1ccc(C[C@H]2CN3C(=NC[C@H]3C)N2CCNC(=O)c2ccc(C)c(Br)c2)cc1	6.5µM	–	–	5.8µM	–
COCCOC(=O)c1c(C)n(C)c2ccc(OC(=O)c3ccccc3OC)cc12	–	–	–	16µM	·
O=C(O)COc1ccc(/C=C/C(=O)c2ccc3ccccc3c2)cc1	–	?	1.6µM	–	–[0.0935 µM]
Cc1ccnc2c1ccc1cccnc12	1.03µM	·	·	0.581µM	–
Cc1cc(C(=O)NCc2cc(F)cc3c2OCOC3)nn1C	–	–	–	–	–
COc1ccc(CN(C)C(=O)c2ccc3c(=O)n4c(nc3c2)CCC4)cc1	–	–	–	–	–
C/C(=N\NC(=O)C(N)=O)c1ccc(O)cc1O	?	–	–	?	–
CCOc1ccc(-c2csc3ncnc(Nc4cccc(O)c4)c23)cc1	?	·	·	?	–
CCOC(=O)c1cc(CC)sc1NC(=O)c1cc(OC)c(OC)c(OC)c1	?	–	–	18µM	–
O=C1c2ccccc2C(c2nnnn2-c2ccc3c(c2)OCCO3)N1Cc1ccc2c(c1)OCO2 (stereo not given)	18.4µM	·	·	16.4µM	·
CCCOc1ccc(F)cc1-c1cc(C(=O)NCc2ccc(C(F)(F)F)cc2)[nH]n1	?	·	·	16.4µM	·
COCCNc1nc2c(S(=O)(=O)c3ccccc3)nnn2c2ccc(Cl)cc12	–	·	·	?	–
CC(C)c1ccc(N(CC(=O)NCc2ccco2)C(=O)CCC(=O)Nc2ccccn2)cc1	–	–	–	–	–
COc1ccc(CNC(=O)c2c[nH]c3ccccc3c2=O)cc1	–	–	–	–	·
Cc1ccc(C(=O)/C=C/Nc2cccc(O)c2)cc1	?	1µM	2.24µM	?	–
CC1(C)Cc2ccccc2C(C(=O)c2ccccc2)=N1	–	–	7.9µM	–	·
COc1ccc(-c2nc3cc(C)ccn3c2NC(=O)c2ccccc2OC)cc1	?	–	–	?	·
CC(C)c1ccc(OCC(=O)Nc2cc(-c3ccccc3)no2)cc1	–	·	·	–	–
Cc1cccc(C)c1NC(=S)NNc1ncc(C(F)(F)F)cc1Cl	–	?	7.94µM	–	–
O=C1Nc2ccccc2S/C1=C/c1cccs1	–	–	?	–	–
C#Cc1cccc(C(=O)NCc2nc(-c3ccccc3NC(=O)C3CCCO3)oc2C)c1 (stereo not given)	–[9.04 µM]	·	·	–	·
CCCn1c(=S)[nH]c2cc(C(=O)N3CCCC(C(=O)OCC)C3)ccc2c1=O (stereo not given)	14.6µM	?	11.2µM	20.6µM	–
Cn1c(=O)oc2cc(S(=O)(=O)N3CCCC(C(=O)NCc4ccc(F)cc4)C3)ccc21 (stereo not given)	?	·	·	?	–
COc1cccc(C(=O)C(=O)c2cccc(OC)c2OC)c1OC	?	·	·	–	·

Screening data: PubChem BioAssay, National Center for Advancing Translational Sciences (NCATS)
